# Test results taken from the supplement of paper PMC7380943.
# ± gives the standard deviation of the averaged measurements.
# What was measured:
# [1] = system: CLZ3 (HCA2 human fibroblast dual HR-NHEJ reporter); assay: NHEJ repair efficiency (GFP+ cells) relative to control (log10 fold); higher = more non-homologous end joining; settings: 5 µM; doxycycline 0.5 ug/mL
# [2] = system: CLZ3 (HCA2 human fibroblast dual HR-NHEJ reporter); assay: HR repair efficiency (tdTomato+ cells) relative to control (log10 fold); higher = more homologous recombination; settings: 5 µM; doxycycline 0.5 ug/mL
# 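For HR repair efficiency (tdTomato+ cells) relative to control in this document: compound given one day before doxycycline, which switches on I-SceI endonuclease expression to create double-strand breaks within the integrated reporter.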
# 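For NHEJ repair efficiency (GFP+ cells) relative to control in this document: compound given one day ahead of doxycycline, which switches on I-SceI endonuclease to cut the chromosomally integrated reporter and create DSBs.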
Compound,NHEJ repair efficiency (log10) [1],HR repair efficiency (log10) [2]
C[C@H](CCC(=O)O)[C@H]1CC[C@H]2[C@@H]3[C@H](O)C[C@@H]4C[C@H](O)CC[C@]4(C)[C@H]3C[C@H](O)[C@]12C [Cholic acid],-0.0347,-0.0733
CC(C)[C@@H](C)/C=C/[C@@H](C)[C@H]1CC[C@H]2C3=CC=C4C[C@@H](O)CC[C@]4(C)[C@H]3CC[C@]12C [Ergosterol],0.00511,0.141
O=c1oc2c(O)c(O)cc3c(=O)oc4c(O)c(O)cc1c4c23 [Ellagic Acid],-0.0512,-0.174
C/C=C(/C)C(=O)O[C@H]1[C@@H](OC(=O)CC(C)C)c2c(ccc3ccc(=O)oc23)OC1(C)C [Praeruptorin E],-0.0864,-0.0529
CC(CC(=O)C[C@@H](C)[C@H]1CC(=O)[C@@]2(C)C3=C(C(=O)C[C@]12C)[C@@]1(C)CCC(=O)C(C)(C)[C@@H]1C[C@@H]3O)C(=O)O (stereo partly specified) [Ganoderic Acid D],0.113,-0.241
CC(C)=CCC[C@](C)(O)[C@H]1CC[C@]2(C)[C@@H]1[C@H](O)C[C@@H]1[C@@]3(C)CC[C@H](O[C@@H]4O[C@H](CO)[C@@H](O)[C@H](O)[C@H]4O[C@@H]4O[C@H](CO)[C@@H](O)[C@H](O)[C@H]4O)C(C)(C)[C@@H]3CC[C@]12C [R-Ginsenoside Rg3],0.0761,-0.0174
O=C(O)c1cc(O)c2c(c1)[C@@H]([C@H]1c3cc(C(=O)O)cc(O)c3C(=O)c3c(O[C@@H]4O[C@H](CO)[C@@H](O)[C@H](O)[C@H]4O)cccc31)c1cccc(O[C@@H]3O[C@H](CO)[C@@H](O)[C@H](O)[C@H]3O)c1C2=O [Sennoside B],-0.162,0.0301
CC1OC(OC2C(OC3CCC4(C)C(CCC5(C)C4CC=C4C6CC(C)(C)CCC6(C(=O)OC6OC(COC7OC(CO)C(O)C(O)C7O)C(O)C(O)C6O)CCC45C)C3(C)CO)OCC(O)C2O)C(O)C(O)C1O (stereo unspecified) [Dipsacoside B],-0.0161 ± 0.011,0.00385 ± 0.11
CC(C)=CCc1c(-c2ccc(O)cc2O)oc2c([C@H]3C=C(C)C[C@@H](c4ccc(O)cc4O)[C@@H]3C(=O)c3ccc(O)cc3O)c(O)cc(O)c2c1=O [Kuwanon G],0.0109,0.129
CC(C)=CCc1cc2c(cc1O)oc(=O)c1c3ccc(O)cc3oc21 [Psoralidin],0.31,-0.0999
Cc1cc(O)c(C(=O)CCC(C)C)c(=O)o1 [Pogostone],-0.0825,-0.0091
CC(C)(O)[C@H](O)COc1c2ccoc2cc2oc(=O)ccc12 [Oxypeucedanin Hydrate],-0.0248,0.00711
O=C1C=C2C=C[C@@H](O)[C@H](O)[C@H]2O1 [Griffonilide],0.0786,0.00766
CCCCCC=CC(=O)CCc1ccc(O)c(OC)c1 [6-Shogaol],-0.0185,-0.0794
CC1(C)CC[C@]2(C(=O)O)CC[C@]3(C)C(=CC[C@@H]4[C@@]5(C)CC[C@H](O)[C@@](C)(CO)[C@@H]5CC[C@]43C)[C@@H]2C1 [Hederagenin],-0.021,-0.0988
C=C(C)C(=O)Cc1c(OC)ccc2ccc(=O)oc12 [Murrayone],0.0921,-0.312
O=C1O[C@H]2[C@@H]3OC(=O)c4cc(O)c(O)c(O)c4-c4c(cc(O)c(O)c4O)C(=O)OC[C@H]2O[C@@H](OC(=O)c2cc(O)c(O)c(O)c2)[C@@H]3OC(=O)c2cc(O)c(O)c3c2[C@@H]2C1=CC(=O)[C@](O)(O3)C2(O)O [Geraniin],-0.0851,0.0593
c1cc2c(c3c1CC1c4cc5c(cc4CCN1C3)OCO5)OCO2 (stereo unspecified) [Tetrahydrocoptisine],-0.0636,-0.0746
C[C@@]1(CO)C[C@@H](O)C[C@@]2(C)[C@@H]3CC[C@](C)([C@@H](O)CO)C=C3CC[C@H]12 [Kirenol],-0.121,0.0441
Cc1cc(=O)c2c(O)c3c(cc2o1)OC(C)(C)[C@@H](O[C@@H]1O[C@H](CO)[C@@H](O)[C@H](O)[C@H]1O)C3 [Sec-O-Glucosylhamaudol],-0.132,-0.0801
CC(C)=C1C/C=C(\C)CC/C=C(\C)CC1=O [Germacrone],0.0003,-0.103
O=C(O)C(O)Cc1ccc(O)c(O)c1 (stereo unspecified) [Sodium Danshensu],-0.0204,0.0346
OCC1=C[C@@H](O)[C@]2(O[C@@H]3O[C@H](CO)[C@@H](O)[C@H](O)[C@H]3O)C=CO[C@@H](O[C@@H]3O[C@H](CO)[C@@H](O)[C@H](O)[C@H]3O)[C@H]12 [Melittoside],-0.134,0.096
